Compound activity from PubChem BioAssay.
Shown are actives, neighbours in structure and some others; about 1.1% of the full set was active somewhere.
MBNL1-CUG inh: MBNL1-poly(CUG) RNA binding inhibition | Q9NR56 | TR-FRET MBNL1-His/biotin-(CUG)12 binding, 665/545 ratio | Potency, µM (doses to about 57.5 µM), for inactives: at the top dose activity change, negative = inhibition, usual class: inhibitors | 280,000 tested, 0.036% active; active = well fitted inhibition curve with a large enough effect in the signal ratio, with a control signal flat, not every such curve was filed as active; inconclusive = small, poorly fitted or top-dose-only effect, or effect the other way, or a change in a side signal; inactive = no such curve, though single readings can be large or run the other way; the % refers to the signal ratio; also: potency is read from the fitted curve at half-maximal effect; % is scaled to controls: 0 for no effect and ±100 for the full control effect
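Compounds (final 92 nM to 58 uM) are added to His-tagged MBNL1 and biotin-(CUG)12, then terbium anti-His antibody and streptavidin-XL665 (5 nM final). After 60 min at room temperature, the 665/545 nm ratio is read.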
HTT aggregate: inhibitors of mutant huntingtin aggregate formation in PC12 cells. Potency, µM (series often up to 46.1 µM), for the others: at the top dose activity change, negative = inhibition, usual class: inhibitors. PC12 HttQ103-GFP aggregates, Acumen cytometry, 40 h. 220,000 tested, 1.1% active. AID 1688; also: potency is read from the fitted curve at half-maximal effect; % is scaled to controls: 0 for no effect and ±100 for the full control effect; nearly all actives have a fitted effect of over 60% in size
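Multiplexed with ATP-based cell death, this channel scores GFP aggregates in PC12 cells expressing inducible HTTex1-Q103-GFP. Induction used 100 nM tebufenozide; compounds were tested in concentration series.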
NPSR antag: neuropeptide S receptor (human) antagonism, cAMP; AID 1461; CHO-NPSR cells, cAMP TR-FRET, antagonist mode; 220,000 tested, 1% active; Potency, µM (highest dose often 38.3 µM), for the others: at the highest dose activity change, negative = inhibition, actives largely listed as inhibitors; also: potency is read from the fitted curve at half-maximal effect; % is scaled to controls: 0 for no effect and ±100 for the full control effect; nearly all actives have a fitted effect of over 50% in size
CBFb RUNX1 block: CBF-beta/RUNX1 interaction disruption. Q01196+Q13951. AlphaScreen CBFb-His/RUNX1-biotin binding, biochemical. 230,000 tested, under 10 active. Potency, µM (top dose mostly 59.8 µM), for inactives: top-dose activity, negative = inhibition, most hits filed as inhibitors; also: % of control where 0% means no effect
Target sequence (Q01196 whole entry, looked up): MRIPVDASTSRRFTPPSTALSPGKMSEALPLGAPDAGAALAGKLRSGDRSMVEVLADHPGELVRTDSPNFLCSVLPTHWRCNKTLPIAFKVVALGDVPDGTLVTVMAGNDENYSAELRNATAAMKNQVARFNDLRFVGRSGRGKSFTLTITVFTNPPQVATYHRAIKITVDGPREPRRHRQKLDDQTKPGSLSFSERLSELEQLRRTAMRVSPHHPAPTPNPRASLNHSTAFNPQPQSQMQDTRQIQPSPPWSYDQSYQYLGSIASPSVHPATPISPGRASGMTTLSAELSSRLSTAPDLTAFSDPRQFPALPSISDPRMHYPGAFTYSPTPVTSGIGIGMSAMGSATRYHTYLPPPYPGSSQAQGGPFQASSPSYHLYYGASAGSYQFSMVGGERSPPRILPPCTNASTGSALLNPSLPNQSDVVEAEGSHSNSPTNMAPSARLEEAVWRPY
Target sequence (Q13951 whole entry, looked up): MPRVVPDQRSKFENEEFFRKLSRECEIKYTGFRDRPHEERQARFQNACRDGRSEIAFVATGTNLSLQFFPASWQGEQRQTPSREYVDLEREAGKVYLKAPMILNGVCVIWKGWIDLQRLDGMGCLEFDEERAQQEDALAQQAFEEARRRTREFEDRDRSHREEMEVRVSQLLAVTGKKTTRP
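AlphaScreen binding: CBFb-His and RUNX1-biotin (30 nM each) preincubated 20 min, compound added for 15 min, then nickel and streptavidin beads for 90 min, all at room temperature. Disruption of the interaction by any mechanism counts as activity.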
LMNA splice mod: modulators of lamin A splicing; HeLa LMNA splicing GFP/RFP minigene ratio, 48 h; Potency, µM (top dose mostly 46.1 µM), inactives show at the top dose ratio change, negative = inhibition, hits mostly inhibitors; 200,000 tested, 0.01% active; AID 1487; active = well fitted inhibition curve with a large enough effect in the signal ratio, with a control signal flat, not every such curve was filed as active; inconclusive = small, poorly fitted or top-dose-only effect, or effect the other way, or a change in a side signal; the % refers to the signal ratio; also: potency is read from the fitted curve at half-maximal effect; % is scaled to controls: 0 for no effect and ±100 for the full control effect
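S3 HeLa cells stably expressing lamin A-EGFP splicing minigene plus DsRed2, 600 cells/well, 48 h compound exposure at 37C. Laser-scanning cytometry; analysed as GFP (500-530 nm)/RFP (575-640 nm) total intensity ratio; 0.5% DMSO vehicle.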
HTT cytoprotect: Huntington cell model cytoprotection by ATP luminescence. PC12 HTT-Q103 induced, cytoprotection, ATP luminescence, 40 h. 230,000 tested, 0.14% active. AID 1471. Potency, µM (top dose mostly 56.4 µM), for inactives: cytoprotection (ATP increase), hits mostly activators; also: potency is read from the fitted curve at half-maximal effect; % of control where 0% means no effect; nearly all actives have a fitted effect of over 45% in size
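Stable PC12 Q103-GFP cells in serum-supplemented, phenol red-free DMEM; induction by tebufenozide at 100 nM final; compound dose series; cell viability quantified luminescently from ATP.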
* marks the source's active call; other numbers are inactive results; ? = inconclusive; nt = not tested or not shown; [ ] = another dose, or the depositor's remark. Unless noted, calls follow the shape of the dose curve; as a rule, active = well fitted curve in the direction sought with a large enough effect; inconclusive = small, poorly fitted or top-dose-only effect, or another doubt; inactive = no such curve, though single readings can be large; an effect the other way counts as inactive or inconclusive.

SMILES	MBNL1-CUG inh	HTT aggregate	NPSR antag	CBFb RUNX1 block	LMNA splice mod	HTT cytoprotect
O=C1NC(c2ccc(Cl)cc2)Oc2ccccc21 (configuration not stated)	-5.3%	nt	nt	nt	nt	nt
CC(=O)O[C@@]1(C(C)=O)CCC2C3C=C(Cl)C4=CC(=O)C5CC5[C@@]4(C)C3CC[C@]21C (some centres not stated)	nt	nt	nt	4.0%	nt	-78.2%
CN(C)C[C@H]1CCC2=C(C1=O)C(c1ccc(Cl)c(Cl)c1)C1=C(CC[C@H](CN(C)C)C1=O)O2	nt	nt	nt	nt	nt	13.2%[10 µM]
Cc1ccc(NC2=C/C(=N\S(=O)(=O)c3cccs3)c3ccccc3C2=O)c(C)c1	?	2.24µM*	3.98µM*	nt	?	-94.5%[10 µM]
CCc1ccccc1NC(=O)c1ncoc1-c1ccco1	nt	nt	nt	nt	-3.4%[46 µM]	nt
C=CCSc1nnc(NC(=O)CSc2nc(CCC)cc(=O)[nH]2)s1	-8.0%	11.2µM*	-13.2%[46.1 µM]	1.1%	?	20.2%[10 µM]
CCOc1cccc(/C=N/Nc2ccc(S(=O)(=O)N(CC)CC)cn2)c1O	1.0%	1.41µM*	-15.7%	?	?	-65.6%[10 µM]
CCn1cc(C2=NOC(C(=O)Nc3cccc(C(C)=O)c3)C2)c(C)n1 (configuration not stated)	-10.6%	0.794µM*	2.9%[46.1 µM]	-0.8%	?	8.2%[10 µM]
O=C(CNC(=O)c1cccc(F)c1)N/N=C/c1cc(Br)ccc1OC(=O)/C=C/c1ccco1	nt	8.91µM*	-27.8%	-13.6%	?	nt
CC(=O)N1N=C(c2cccs2)CC1c1ccc(Br)cc1 (configuration not stated)	68.0%	nt	nt	nt	nt	nt
C=CCc1cccc(/C=N/NC(=O)C(C)Nc2ccc(C)cc2)c1O (configuration not stated)	-10.6%	8.91µM*	-17.6%	-4.6%	?	9.0%[10 µM]
CCCCCc1cc(O)c2c(C)cc(=O)oc2c1	11.7%	25.1µM*	-9.7%[46.1 µM]	15.2%	-22.2%	-9.1%[10 µM]
CNC(=O)COC(=O)c1ccccc1C(=O)c1ccc(Cl)c([N+](=O)[O-])c1	?	28.2µM*	?	-17.7%	?	-35.3%[10 µM]
CC(=O)Oc1ccc2c(c1)Oc1cc(OC(C)=O)ccc1C21OC(=O)c2ccccc21	?	0.316µM*	-16.8%[46.1 µM]	2.6%	?	14.1%[10 µM]
CCCCCCCCC[n+]1cccc2c3ccccc3ccc21	?	2.51µM*	?	-2.4%	?	-70.0%
Cc1ccccc1C(=O)Nc1nnc(-c2ccc(F)cc2)o1	-5.6%	10µM*	-9.8%[46.1 µM]	-8.3%	?	-47.3%
Cc1ccc(C(C(=O)NC2CCCC2)N(C(=O)Cc2cccs2)c2ccc(C)c(C)c2)o1 (configuration not stated)	-12.7%	20µM*	?	9.0%	?	-0.3%[10 µM]
Cc1ccccc1N=Nc1c(C)[nH]n(-c2ccccc2)c1=O	4.0%	-9.4%[9.22 µM]	4.7%	-5.8%	-5.1%[46 µM]	-4.4%[10 µM]
O=C(NC1=NCCS1)c1cc(-c2ccc(F)cc2)nc2ccccc12	18.4%	-30.4%	14.8%	-3.3%	?	2.5%[1.9 µM]
CC(=O)O[C@H]1CC[C@]2(C)C(=CC[C@H]3[C@H]4C[C@H]5O[C@]6(CC[C@H](C)CN6)[C@H](C)[C@@H]5[C@]4(C)CC[C@@H]32)C1	nt	nt	nt	nt	nt	-2.6%[10 µM]
Cn1c(=O)c(-c2cc(Br)ccc2N)nc2ccccc21	?	12.6µM*	-1.0%[46.1 µM]	-15.1%	-10.0%	-3.9%[10 µM]
COCc1cc(C)nc(OCC(=O)N/N=C/c2ccc(O)cc2O)c1C#N	2.0%	?	2.2%	?	nt	23.1%
Cc1ccccc1Oc1cc(-n2ncc(Cl)c(Cl)c2=O)ncn1	nt	?	2.51µM*	3.7%	?	-96.7%[10 µM]
O=C1c2ccccc2[C@@H]([C@@H]2c3ccccc3C(=O)c3cc(Br)ccc32)c2ccc(Br)cc21	nt	nt	nt	nt	nt	0.9%[10 µM]
COC(=O)C1=C[C@@H](C(=O)OC)[C@@H]2C3=C(C(=O)[C@@]2(CC(C)C)NC(=O)c2ccccc2)[C@H](C)n2c(=O)n(-c4ccccc4)c(=O)n2[C@@H]3C1	nt	nt	nt	18.2%	nt	nt
SMILES	MBNL1-CUG inh	HTT aggregate	NPSR antag	CBFb RUNX1 block	LMNA splice mod	HTT cytoprotect
O=C(CNC(=O)c1ccc(F)cc1)N/N=C/c1cc(Br)ccc1OCc1ccccc1	nt	?	-28.8%	-12.3%	?	nt
O=C(Oc1c(CN2CCOCC2)cc(Cl)c2cccnc12)c1ccccc1	12.9%	?	-34.2%	?	nt	-145.9%
CC(Oc1ccccc1)C(=O)NNC(=O)c1ccccn1 (configuration not stated)	-12.1%	-28.3%	6.9%	?	?	3.9%[10 µM]
CCN(CC)CCOc1ccc(/C(=C(/Cl)c2ccccc2)c2ccccc2)cc1	-8.7%	?	10µM*	-7.1%	nt	-77.4%
CCOC(=O)N/N=C1/C[C@@H](O)[C@@H](O)[C@@H]2[C@@H]3C(=O)N(C(C)(C)C)C(=O)[C@H]3CC[C@H]12	nt	nt	nt	-6.9%[13.1 µM]	nt	?
O=[N+]([O-])c1ccc(Sc2cccc3cccnc23)c([N+](=O)[O-])c1	?	?	3.16µM*	nt	-11.6%	?
CC(C)n1nnnc1SCC(=O)NCc1ccc2c(c1)OCO2	0.8%	6.2%	10.9%[46.1 µM]	1.2%	0.6%	14.4%
c1coc(CNc2nc3nonc3nc2NCc2ccco2)c1	?	11.2µM*	-4.5%[46.1 µM]	-25.5%	?	-10.3%[10 µM]
Cc1nc(N2CCCC2)ncc1C(=O)N1CCN(c2ccccc2F)CC1	nt	nt	nt	nt	15.1%[46 µM]	nt
CC1CCCCN1C(=O)c1cccc(NC(=O)c2ccccc2)c1 (configuration not stated)	-5.9%	-4.2%[9.22 µM]	0.3%	-2.3%	nt	5.2%[10 µM]
CC(C)c1ccc(N2C(=O)CC(Sc3nc4ccccc4o3)C2=O)cc1 (configuration not stated)	4.2%	3.55µM*	-24.5%[46.1 µM]	2.7%	?	-148.3%
O=C(CNC(=O)c1ccccc1O)N/N=C/c1cc(Br)ccc1OC(=O)/C=C/c1ccco1	14.5%	2.51µM*	-46.6%	-15.1%	nt	-171.7%
COc1ccc(C2C3C=CCC(C)C3C(=O)N2Cc2ccccc2)cc1Cl (configuration not stated)	nt	nt	nt	13.1%	nt	nt
C/C(=N\NC(=O)COc1ccccc1-c1ccccc1)c1cccnc1	-2.9%	-9.5%	-16.7%	-5.2%	-20.6%[46 µM]	2.6%[10 µM]
Cc1cc(NC(=O)CCN2CCC(C(N)=O)CC2)ccc1Br	-5.0%	-5.2%	-7.8%[46.1 µM]	0.3%	22.5%	5.2%
CCCCOc1ncnc2c1[nH]c1ccc(OCC)cc12	-2.4%	0.5%	1.4%[46.1 µM]	7.5%	7.5%	-23.1%
C=CCOc1c(Cl)cc(CNc2ccc(C)c(Cl)c2)cc1OC	-1.7%	-17.1%	?	19.6%	?	-73.3%[10 µM]
